This passage reports binding signal results from publication PMC3218832.

Among the targets are RELARELA (p65 homodimer) (Homo sapiens, UniProt Q04206 1-307); p50p50 homodimer (Homo sapiens, UniProt P19838 7-356); RELB subunit;p50 subunit (Homo sapiens;Homo sapiens, UniProt Q01201;P19838 120-401;7-356).
Common to all, as to experiment: protein binding microarray; high values mean tight binding
What all share (conditions): dsDNA, one strand shown

The next assay concerns the target T1, p52p52 homodimer (Homo sapiens, UniProt Q00653 4-332).
T1 sequence: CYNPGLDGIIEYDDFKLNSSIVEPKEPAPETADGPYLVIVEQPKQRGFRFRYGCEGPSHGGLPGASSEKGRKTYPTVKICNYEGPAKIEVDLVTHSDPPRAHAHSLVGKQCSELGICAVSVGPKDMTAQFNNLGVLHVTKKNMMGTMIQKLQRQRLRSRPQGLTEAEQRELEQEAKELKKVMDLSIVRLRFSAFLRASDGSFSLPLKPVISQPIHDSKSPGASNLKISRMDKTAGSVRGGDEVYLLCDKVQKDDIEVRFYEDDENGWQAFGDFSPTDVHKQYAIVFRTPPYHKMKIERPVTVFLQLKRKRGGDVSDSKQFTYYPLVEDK

Assay [1] has as its target RELA (p65) subunit of heterodimer;p50 subunit (Homo sapiens;Homo sapiens, UniProt Q04206;P19838 1-307;7-356).
Assay [2] concerns the target RELA (p65) subunit of heterodimer;p52 subunit (Homo sapiens;Homo sapiens, UniProt Q04206;Q00653 1-307;4-332).
Another assay addresses T2, RELB subunit;p52 subunit (Homo sapiens;Homo sapiens, UniProt Q01201;Q00653 120-401;4-332).
T2 sequence 1: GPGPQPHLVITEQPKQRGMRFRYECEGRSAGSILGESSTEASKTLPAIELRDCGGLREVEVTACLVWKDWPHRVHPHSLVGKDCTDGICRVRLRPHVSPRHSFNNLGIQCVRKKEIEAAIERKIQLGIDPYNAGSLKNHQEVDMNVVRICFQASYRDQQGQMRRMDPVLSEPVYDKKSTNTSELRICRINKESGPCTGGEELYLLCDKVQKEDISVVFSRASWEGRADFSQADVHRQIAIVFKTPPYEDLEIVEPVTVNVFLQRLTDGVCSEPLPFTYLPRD
T2 sequence 2: T1 sequence

The target in assay [3] is C-Rel subunit;p50 subunit (Homo sapiens;Homo sapiens, UniProt Q04864;P19838 1-285;7-356).
Assay [4] concerns the target T3, C-Rel subunit;p52 subunit (Homo sapiens;Homo sapiens, UniProt Q04864;Q00653 1-285;4-332).
T3 sequence 1: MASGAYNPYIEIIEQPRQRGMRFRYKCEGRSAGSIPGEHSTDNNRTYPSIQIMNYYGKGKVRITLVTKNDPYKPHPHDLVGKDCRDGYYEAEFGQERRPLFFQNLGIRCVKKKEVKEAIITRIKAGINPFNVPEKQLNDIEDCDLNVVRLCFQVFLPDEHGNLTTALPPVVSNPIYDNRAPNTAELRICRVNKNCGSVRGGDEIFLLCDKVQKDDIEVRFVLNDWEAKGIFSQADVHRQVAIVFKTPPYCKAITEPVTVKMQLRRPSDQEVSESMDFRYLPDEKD
T3 sequence 2: T1 sequence

Chain of p50p50 homodimer (P19838 7-356): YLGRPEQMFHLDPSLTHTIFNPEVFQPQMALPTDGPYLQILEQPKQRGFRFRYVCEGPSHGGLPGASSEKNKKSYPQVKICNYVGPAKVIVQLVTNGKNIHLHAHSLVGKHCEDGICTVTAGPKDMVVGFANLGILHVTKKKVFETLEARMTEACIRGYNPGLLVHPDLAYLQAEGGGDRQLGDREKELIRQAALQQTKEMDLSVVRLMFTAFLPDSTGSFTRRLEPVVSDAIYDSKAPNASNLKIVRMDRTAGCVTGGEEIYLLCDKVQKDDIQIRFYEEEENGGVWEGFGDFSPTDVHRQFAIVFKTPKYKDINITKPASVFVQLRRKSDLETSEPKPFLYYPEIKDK
Chain of RELA (p65) subunit of heterodimer;p50 subunit (Q04206 1-307, chain 1 of 2): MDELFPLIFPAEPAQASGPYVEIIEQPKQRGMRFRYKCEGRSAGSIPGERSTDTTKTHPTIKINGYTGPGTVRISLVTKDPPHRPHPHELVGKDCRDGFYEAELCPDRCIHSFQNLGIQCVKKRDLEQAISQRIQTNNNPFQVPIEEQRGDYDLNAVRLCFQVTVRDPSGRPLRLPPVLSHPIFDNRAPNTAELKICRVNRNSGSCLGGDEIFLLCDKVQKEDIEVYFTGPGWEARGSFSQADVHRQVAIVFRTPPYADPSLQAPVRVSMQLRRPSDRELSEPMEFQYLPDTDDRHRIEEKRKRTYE
Chain of RELA (p65) subunit of heterodimer;p50 subunit (P19838 7-356, chain 2 of 2): as the sequence (P19838 7-356) above
Chain of RELARELA (p65 homodimer) (Q04206 1-307): as the sequence (Q04206 1-307, chain 1 of 2) above

For the sequence GAAAGTTCCCT, the binding signal came to 0.999 z-score in the assay with RELARELA (p65 homodimer); 1.15 z-score with p50p50 homodimer; 1.11 z-score with p52p52 homodimer; 1.12 z-score in assay [1]; 1.03 z-score in [2]; 0.985 z-score with RELB subunit;p50 subunit. Also, the binding signal in the assay with RELB subunit;p52 subunit was 0.987 z-score; in [3], 0.705 z-score; in assay [4] it was 0.73 z-score.

In the case of AAGATGGCCCT, the binding signal with RELARELA (p65 homodimer) was -0.837 z-score; with p50p50 homodimer, -0.78 z-score; with p52p52 homodimer, -0.556 z-score; in assay [1] it was -0.621 z-score; in assay [2] it was -0.715 z-score; in the assay with RELB subunit;p50 subunit, -0.275 z-score. For the same sequence, the binding signal with RELB subunit;p52 subunit is -0.142 z-score; in [3], -0.828 z-score; in [4] it was -0.686 z-score.

For GGAAAGATCCT, the binding signal in the assay with RELARELA (p65 homodimer) was -0.0836 z-score; in the assay with p50p50 homodimer, -1.25 z-score; in the assay with p52p52 homodimer, -0.674 z-score; in assay [1], -0.749 z-score; in assay [2], -0.654 z-score; with RELB subunit;p50 subunit, -0.932 z-score. The binding signal in the assay with RELB subunit;p52 subunit is -0.789 z-score; in [3] it was -0.978 z-score; in assay [4], -0.449 z-score.

On to GAAAGACCCCC, for which the binding signal with RELARELA (p65 homodimer) was -0.269 z-score; in the assay with p50p50 homodimer, 0.985 z-score; with p52p52 homodimer, 0.754 z-score; in assay [1] it was 1.12 z-score; in assay [2], 1.17 z-score; with RELB subunit;p50 subunit, 0.92 z-score. The figures for the binding signal (with RELB subunit;p52 subunit; in [3]; in [4]) were 1.03 z-score, 0.485 z-score and 0.846 z-score, respectively.

Regarding GAAGTAATCCT, the binding signal with RELARELA (p65 homodimer) was -0.663 z-score; with p50p50 homodimer it was -1.65 z-score; with p52p52 homodimer it was -0.468 z-score; in assay [1], -1 z-score; in assay [2], -0.977 z-score; in the assay with RELB subunit;p50 subunit it was -1.16 z-score. Besides, the binding signal in the assay with RELB subunit;p52 subunit was -0.928 z-score; in assay [3], -1.23 z-score; in [4], -0.892 z-score.

In the case of CAATGTGTCCT, the binding signal in the assay with RELARELA (p65 homodimer) is 0.249 z-score; in the assay with p50p50 homodimer, -1.04 z-score; with p52p52 homodimer, -0.284 z-score; in assay [1] it was -0.926 z-score; in assay [2] it was -0.828 z-score; with RELB subunit;p50 subunit, -0.731 z-score. In addition, the binding signal is -0.475 z-score with RELB subunit;p52 subunit, -0.887 z-score in assay [3] and -0.764 z-score in assay [4].

As for AAGAGCTTCCC, the binding signal with RELARELA (p65 homodimer) is 0.146 z-score; with p50p50 homodimer, -0.795 z-score; with p52p52 homodimer, -0.487 z-score; in assay [1] it was -0.305 z-score; in assay [2], -0.49 z-score; in the assay with RELB subunit;p50 subunit, -0.563 z-score. The binding signal with RELB subunit;p52 subunit was -0.671 z-score; in [3], -0.423 z-score; in [4] it was -0.463 z-score.

For the sequence CAATACGCCCC, the binding signal is 0.0573 z-score with RELARELA (p65 homodimer); 0.196 z-score with p50p50 homodimer; 0.145 z-score with p52p52 homodimer; 0.039 z-score in assay [1]; 0.0537 z-score in [2]; 0.204 z-score with RELB subunit;p50 subunit. In addition, the binding signal with RELB subunit;p52 subunit amounted to 0.503 z-score; in [3] it was 0.297 z-score; in assay [4], 0.13 z-score.

Take CGATATTTCCT: the binding signal with RELARELA (p65 homodimer) is 0.574 z-score; with p50p50 homodimer, -0.558 z-score; with p52p52 homodimer it was -0.405 z-score; in assay [1] it was -0.302 z-score; in assay [2] it was -0.495 z-score; with RELB subunit;p50 subunit, -0.725 z-score. Besides, the values for the binding signal (in the assay with RELB subunit;p52 subunit; in assay [3]; in assay [4]) were -0.422 z-score, -0.166 z-score and -0.154 z-score, respectively.

Regarding CAAGACCTCCC, the binding signal is -0.906 z-score with RELARELA (p65 homodimer); -1.11 z-score in the assay with p50p50 homodimer; -0.577 z-score with p52p52 homodimer; -0.688 z-score in [1]; -0.796 z-score in [2]; -0.585 z-score in the assay with RELB subunit;p50 subunit. Further, the results for the binding signal (in the assay with RELB subunit;p52 subunit; in assay [3]; in assay [4]) were -0.626 z-score, -0.818 z-score and -0.713 z-score, respectively.

AAGTAAGTCCC: the binding signal in the assay with RELARELA (p65 homodimer) worked out at 0.51 z-score; with p50p50 homodimer, 1.02 z-score; with p52p52 homodimer, 0.587 z-score; in assay [1], 0.837 z-score; in [2] it was 0.459 z-score; with RELB subunit;p50 subunit, 1.1 z-score. For the same sequence, the binding signal with RELB subunit;p52 subunit was found to be 0.647 z-score; in assay [3], 0.768 z-score; in assay [4], 0.419 z-score.

Regarding CAATTCCTCCT, the binding signal in the assay with RELARELA (p65 homodimer) was 0.0653 z-score; with p50p50 homodimer, -1.06 z-score; with p52p52 homodimer, -0.655 z-score; in [1], -0.688 z-score; in assay [2], -0.609 z-score; in the assay with RELB subunit;p50 subunit, -0.871 z-score. Besides, the binding signal is -0.932 z-score with RELB subunit;p52 subunit, -0.776 z-score in assay [3] and -0.597 z-score in [4].

As for CGGTAGTCCCC, the binding signal is 0.678 z-score with RELARELA (p65 homodimer); 1.22 z-score with p50p50 homodimer; 1.51 z-score in the assay with p52p52 homodimer; 1.43 z-score in assay [1]; 1.31 z-score in assay [2]; 1.05 z-score in the assay with RELB subunit;p50 subunit. The values for the binding signal (with RELB subunit;p52 subunit; in assay [3]; in assay [4]) were 1.33 z-score, 1.12 z-score and 1.42 z-score, respectively.

Regarding AGAATTGCCCT, the binding signal was 0.531 z-score with RELARELA (p65 homodimer); -0.747 z-score with p50p50 homodimer; -0.409 z-score with p52p52 homodimer; 0.222 z-score in assay [1]; -0.0792 z-score in assay [2]; -0.516 z-score in the assay with RELB subunit;p50 subunit. Also, the binding signal with RELB subunit;p52 subunit is -0.558 z-score; in assay [3], -0.0961 z-score; in assay [4], 0.0532 z-score.

For GGAAGACTCCT, the binding signal with RELARELA (p65 homodimer) is -0.12 z-score; with p50p50 homodimer, -1.87 z-score; with p52p52 homodimer, -0.778 z-score; in assay [1] it was -0.958 z-score; in assay [2] it was -1.02 z-score; with RELB subunit;p50 subunit it was -1.23 z-score. Moreover, the binding signal is -0.943 z-score in the assay with RELB subunit;p52 subunit, -1.17 z-score in assay [3] and -0.891 z-score in assay [4].
